Screens as filed in PubChem BioAssay.
GLS inhibitor: qHTS for Inhibitors of Glutaminase (GLS) | Glutaminase kidney isoform, mitochondrial (Homo sapiens), O94925 | GLS enzymatic activity, qHTS titration | Potency, µM (doses to about 45.5 µM), without a hit: at the top dose activity change, negative = inhibition, hits mostly inhibitors | 410,000 compounds, 0.21% hits; also: % is scaled to controls: 0 for no effect and ±100 for the full control effect
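Two-point fluorescence kinetic (t0, 30 min RT) for hKGA; glutamate detected via glutamate oxidase–HRP–Amplex Red. Substrate: 1 mM L-glutamine solution; buffer 45 mM KH2PO4, pH 8.2.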
BAZ2B inh: qHTS Assay for Inhibitors of BAZ2B; Bromodomain adjacent to zinc finger domain protein 2B (Homo sapiens), Q9UIF8; AlphaScreen BAZ2B-H3K14Ac peptide displacement; Potency, µM (titrated, usually from 114 µM), without a hit: top-dose activity change, negative = inhibition, actives largely listed as inhibitors; 360,000 compounds, 4.4% hits; AID 504333, 2011; also: % is scaled to controls: 0 for no effect and ±100 for the full control effect; nearly all actives have a fitted effect of over 60% in size
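AlphaScreen luminescence quantifies BAZ2B engagement of H3K14Ac peptide; the protein and biotinylated peptide are both at 50 nM final, buffer PBS pH 7.4 with 0.01% Tween-20, all steps at room temperature.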
HP1b chromo inh: HTS for Inhibitors of HP1-beta Chromodomain Interactions with Methylated Histone Tails; Chromobox protein homolog 1 (Homo sapiens), P83916; AlphaScreen HP1-beta / biotin-H3K9me3 peptide binding; Potency, µM (titrated, usually from 114 µM), for inactives: at the top dose activity change, negative = inhibition, most hits filed as inhibitors; 390,000 compounds, 0.56% hits; AID 540317, 2011; also: nearly all actives have a fitted effect of over 70% in size
Target sequence (P83916 whole entry, looked up): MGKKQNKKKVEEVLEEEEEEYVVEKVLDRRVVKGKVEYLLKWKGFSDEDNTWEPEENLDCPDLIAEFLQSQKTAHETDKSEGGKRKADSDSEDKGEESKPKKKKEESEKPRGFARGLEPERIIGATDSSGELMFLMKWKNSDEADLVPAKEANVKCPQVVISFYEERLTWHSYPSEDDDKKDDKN
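AlphaScreen: HP1-beta (50 nM) preformed 30 min with biotin-H3(1-18)K9me3 peptide (50 nM) in PBS pH 7.4, 0.01% Tween-20. Compound added for 30 min at RT, then streptavidin donor/nickel chelate acceptor beads (10 ug/mL) for 30 min.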
G9a inh: qHTS Assay for Inhibitors of Histone Lysine Methyltransferase G9a; Histone-lysine N-methyltransferase EHMT2 (Homo sapiens), Q96KQ7; G9a H3K9 monomethylation, AlphaScreen, 2 h; Potency, µM (top dose mostly 102 µM), without a hit: at the highest dose activity, negative = inhibition, most hits filed as inhibitors; 350,000 compounds, 8.8% hits; AID 504332, 2011; also: % is scaled to controls: 0 for no effect and ±100 for the full control effect; nearly all actives have a fitted effect of over 75% in size
Target sequence (Q96KQ7 913-1193 limits assumed): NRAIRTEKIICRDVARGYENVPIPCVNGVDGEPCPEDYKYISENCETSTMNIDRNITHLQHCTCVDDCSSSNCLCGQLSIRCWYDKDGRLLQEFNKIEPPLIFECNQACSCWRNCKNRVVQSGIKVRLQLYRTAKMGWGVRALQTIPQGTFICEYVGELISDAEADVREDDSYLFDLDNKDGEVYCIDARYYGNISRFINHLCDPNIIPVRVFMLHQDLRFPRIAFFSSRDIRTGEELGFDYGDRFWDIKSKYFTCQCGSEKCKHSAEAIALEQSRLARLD
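Readings reflect AlphaScreen signal from monomethyl-H3K9 antibody detection. HMT at 20 nM; substrate b-H3K9 500 nM; cofactor SAM 20 uM; 2 h RT reaction; compounds tested as titrations in qHTS with 15 min preincubation.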
JMJD2A Tudor: qHTS Assay for Inhibitors of JMJD2A-Tudor Domain; Lysine-specific demethylase 4A (Homo sapiens), O75164; AlphaScreen JMJD2A-Tudor / H3K4me3 peptide binding; Potency, µM (doses to about 114 µM), for the others: top-dose activity change, negative = inhibition, hits mostly inhibitors; 390,000 compounds, 4.4% hits; AID 504339, 2011; also: % is scaled to controls: 0 for no effect and ±100 for the full control effect; nearly all actives have a fitted effect of over 50% in size
* hit, by the source's call; ? = inconclusive; / = no result given; ! = not confirmed by another sample; [ ] = another dose, or the depositor's remark. Most compounds without a hit are left out; they make up all but 10% or so of the library. Calls follow the shape of the dose curve; as a rule, active = well fitted curve in the direction sought with a large enough effect; inconclusive = small, poorly fitted or top-dose-only effect, or another doubt; inactive = no such curve, though single readings can be large; an effect the other way counts as inactive or inconclusive. Potency is read from the fitted curve at half-maximal effect.

SMILES	GLS inhibitor	BAZ2B inh	HP1b chromo inh	G9a inh	JMJD2A Tudor
CCCCn1c(SCc2nc3ccccc3s2)nc2ccccc2c1=O	12%	3%	83%	5%[59 µM]	-11%
COc1cccc(NC(=O)CN(C)C(C)C(=O)N2CCCCC2)c1 (stereo not given)	-11%	/	?	/	0.32µM*
Cc1cc(Cl)ccc1Oc1ncnc2oc(-c3ccccc3)cc12	1%	79µM*	13%	36%[0.501 µM]	?
COc1cc(C(=O)COC(=O)c2cc([N+](=O)[O-])ccc2N2CCOCC2)ccc1OC(F)F	4%	-3%	16%	32µM*	-27%
Oc1ccc(Br)cc1-c1cc(-c2ccco2)[nH]n1	8%	?	-23%	?	?
COc1ccc(NC(=O)c2ccc(-c3ccccc3)cc2)cc1NS(=O)(=O)c1ccc(F)cc1	20%	-7%	8%	-12%[59 µM]	-28%
NNC(=O)C(Cc1ccc(O)cc1)N1Cc2ccccc2C1=O (stereo not given)	31%	-21%	54%	4%	1%
COC(=O)C1=C[C@@H](C(=O)OC)C2C3=C(C(=O)[C@]2(C)NC(=O)c2ccccc2)[C@H](C)[C@@H]2C(=O)N(C)C(=O)[C@@H]2[C@@H]3C1 (stereo not given in full)	/	/	8%	/	-16%
Cc1ccc(NC(=O)c2ccco2)c(OCc2cc(=O)n3cc(C)sc3n2)c1	4%	6%	26%[57 µM]	-5%[59 µM]	4%
Cc1ccc(NC(=S)N2CCn3cccc3C2c2cccnc2)cc1 (stereo not given)	16%	?	-7%	45µM*	?
O=C(CC12CC3CC(C1)CC(CC(=O)N1CCCC1)(C3)C2)N1CCCC1	6%	8%	42%	13%[59 µM]	-23%
COc1cccc(-n2c(CNc3ccc(F)cc3)nnc2SCC(N)=O)c1	1%	9%	27%	7%[12.7 µM]	-8%
CC1(C)SC2C(C(=O)O)N=C(Cc3ccccc3)N2C1C(=O)O (stereo not given)	16µM*	/	71%	/	?
Cc1c(/C(O)=C2/C(=O)C(=O)N(CCN3CCOCC3)C2c2ccccn2)cnn1-c1ccccc1 (stereo not given)	-2%	25µM*	37%	7.9µM*	50µM*
CCOc1ccc(S(=O)(=O)N2CCC(C(=O)N3CCN(c4ccccc4)CC3)CC2)cc1	-1%	17%	-4%	/	-19%
N#Cc1nc(-c2cccs2)oc1N1CCN(Cc2ccccc2)CC1	9%	25µM*	?	?	?
CC(=O)Nc1ccc(C(=O)OCC(=O)Nc2c(C)n(C)n(-c3ccccc3)c2=O)cc1	4%	/	26%	/	-3%
CC(=O)N1c2ccc(S(=O)(=O)NCCC(=O)Nc3ccccc3C)cc2CC1C (stereo not given)	-11%	-13%	42%	5%[59 µM]	-10%
CCOc1ccc(CN2CCN(Cc3cccn3-c3cccnc3)CC2CCO)cc1 (stereo not given)	13%	?	14%	?	-26%
CC(=O)N1CCN(C(=O)CN2C(=O)NC(C)(c3ccc4ccccc4c3)C2=O)CC1 (stereo not given)	-10%	?	14%	10%[12.7 µM]	-9%
Oc1c(C=Nc2cccc3cccnc23)sc2ccccc12	/	-34%	/	?	/
Oc1ccc(C2=Nn3c(nnc3-c3ccco3)SC2)cc1O	?	?	?	13µM*	45µM*
CCN(C(=O)CSc1nnc2ccccn12)c1c(N)n(Cc2ccccc2)c(=O)[nH]c1=O	-15%	5%	52%	50µM*	2%
O=C(CC(c1ccccc1)c1ccccc1)Nc1ncn[nH]1	2%	79µM*	36%	-40%[12.7 µM]	-22%
O=C(NCCc1csc(-c2cccnc2)n1)c1ccc(Br)o1	-1%	2%	56%	20µM*	-18%
SMILES	GLS inhibitor	BAZ2B inh	HP1b chromo inh	G9a inh	JMJD2A Tudor
O=C(Nc1ccc2c(c1)OCO2)c1cc2ncc(Br)cn2n1	37%	50µM*	?	?	?
CCN1CC(CN(C)Cc2nc(-c3ccc(C(F)(F)F)cc3)oc2C)CC1=O (stereo not given)	-12%	5%	25%	/	-16%
Brc1ccc(-c2nn3c(-c4ccco4)nnc3s2)o1	-11%	50µM*	2%	14µM*	?
COc1ccc(CSC2=C(C#N)C(=O)NC3(CCCCC3)S2)cc1	5%	/	/	/	/
COc1ccccc1NS(=O)(=O)c1ccc(C)c(C(=O)N2CCN(c3ccc(O)cc3)CC2)c1	-21%	/	-34%	/	28µM*
COc1cc(NCCCCCCCN)c2ncccc2c1	1%	?	-25%	-43%[59 µM]	?
N[C@@H](Cc1cc(I)c(Oc2ccc(O)c(I)c2)c(I)c1)C(=O)O	16µM*!	50µM*!	-21%	4µM*!	-24%
CCOC(=O)c1c(NC(=O)C2CC2)sc2c1CC(C)(C)OC2	-3%	-23%	40%	35µM*	10%
O=C(CN1C(=O)CSc2ccc(S(=O)(=O)N3CCOCC3)cc21)N1CCCCC1	-13%	-1%	33%	7%[59 µM]	-12%
COc1ccc(OC)c2c1C(=O)C(Cl)=C(Cl)C2=O	4%	45µM*	2.2µM*	/	0.89µM*
Cc1ccc(NC(=O)c2ccc(OC(F)(F)F)cc2)cc1S(=O)(=O)N(C)C	15%	13%	46%	22%[59 µM]	10%[57.1 µM]
Cc1ccc(-n2ncc(C(=O)N3CCN(C(=O)c4ccco4)CC3)c2C2CCN(C(=O)OC(C)(C)C)CC2)cc1C	2%	-16%	23%	/	-4%
CSCSC1=C(C#N)C(c2ccc(Cl)cc2)C(C(C)=O)=C(C)N1 (stereo not given)	/	11%	/	7.9µM*	/
CCn1c(=O)c(C(=O)NNS(=O)(=O)c2ccc(Cl)cc2)c(O)c2ccccc21	6%	12%	42%	55%[59 µM]	-15%
Clc1cccc(/C(Cc2nc3ccccc3[nH]2)=N\Nc2ccccc2)c1	12%	-36%	0%	6.3µM*	?
COc1ccc(C(=O)NNC(=O)CCC(=O)NNC(=O)c2ccc(OC)cc2)cc1	-5%	50µM*	37%	7.9µM*	-18%
Cc1noc(-c2ccc(N(C)Cc3ccccc3)c([N+](=O)[O-])c2)n1	-12%	3%	14%	-6%[59 µM]	-16%
Cc1cccc(Nc2nnc(SC/C(O)=C(\C#N)c3nc4ccccc4[nH]3)s2)c1	16%	-33%	1%	16µM*	-17%
COc1ccccc1-c1nn(Cc2ccccc2)cc1/C=C/C(=O)O	-9%	-6%	76%	-2%	2%
COc1cccc(C(=O)/C=C/Nc2cccc(O)c2)c1	32%	-33%	10%	14µM*	-32%
CCOc1ccc(C(C)=O)cc1Cn1c(=O)oc2ccccc21	-1%	7%	33%	11%	-11%
N#CCCN/N=C(\Cc1nc2ccccc2[nH]1)c1ccccc1	10%	-19%	-6%	50µM*	-31%
c1csc(-c2nc(NCC3CCCO3)c3ccccc3n2)c1 (stereo not given)	16%	4%	35%	15%	-17%
CN1C(=O)C(Cc2cnc[nH]2)NC1=S (stereo not given)	8%	-22%	12%	28µM*	-17%
O=C(C1CCN(CCCc2ccccc2)CC1)N(CCc1ccccc1)Cc1ccccc1	17%	?	?	14µM*	1.1µM*
